SUMO HTRF inh: inhibitors of human SUMOylation (UBC9); AID 2006; 0.36% of 290,000 active; P63279; inhibition, % at 35 µM; HTRF SUMOylation assay, SAE1/SAE2 + UBC9, in vitro; in the data active means inhibition above about 50%, passing the limit was not always enough
CASP6 VEID inh: inhibitors of human caspase-6; AID 686996; purified caspase-6, Z-VEID-R110 cleavage fluorescence; inhibition, % at 12.5 µM; 0.53% of 350,000 active; P55212;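 active means mean inhibition across replicates at least about 35%, with every replicate also reaching that limit, limit read from the data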
SIRT5 block: blocks human SIRT5 desuccinylation of peptide; Purified SirT5, succinyl-peptide AMC, trypsin-coupled fluorescence; Q9NXA8; 1.1% of 330,000 active; inhibition, % at 15 µM; AID 652115; in the data active means inhibition above about 15%
NSD2 inh: inhibitors of human histone methyltransferase NSD2; inhibition, % at 12.5 µM; AID 743445; 0.54% of 310,000 active; NSD2 peptide methylation, AlphaScreen, 120 min; O96028; in the data active means inhibition above about 50%
Target sequence (O96028 whole entry, looked up): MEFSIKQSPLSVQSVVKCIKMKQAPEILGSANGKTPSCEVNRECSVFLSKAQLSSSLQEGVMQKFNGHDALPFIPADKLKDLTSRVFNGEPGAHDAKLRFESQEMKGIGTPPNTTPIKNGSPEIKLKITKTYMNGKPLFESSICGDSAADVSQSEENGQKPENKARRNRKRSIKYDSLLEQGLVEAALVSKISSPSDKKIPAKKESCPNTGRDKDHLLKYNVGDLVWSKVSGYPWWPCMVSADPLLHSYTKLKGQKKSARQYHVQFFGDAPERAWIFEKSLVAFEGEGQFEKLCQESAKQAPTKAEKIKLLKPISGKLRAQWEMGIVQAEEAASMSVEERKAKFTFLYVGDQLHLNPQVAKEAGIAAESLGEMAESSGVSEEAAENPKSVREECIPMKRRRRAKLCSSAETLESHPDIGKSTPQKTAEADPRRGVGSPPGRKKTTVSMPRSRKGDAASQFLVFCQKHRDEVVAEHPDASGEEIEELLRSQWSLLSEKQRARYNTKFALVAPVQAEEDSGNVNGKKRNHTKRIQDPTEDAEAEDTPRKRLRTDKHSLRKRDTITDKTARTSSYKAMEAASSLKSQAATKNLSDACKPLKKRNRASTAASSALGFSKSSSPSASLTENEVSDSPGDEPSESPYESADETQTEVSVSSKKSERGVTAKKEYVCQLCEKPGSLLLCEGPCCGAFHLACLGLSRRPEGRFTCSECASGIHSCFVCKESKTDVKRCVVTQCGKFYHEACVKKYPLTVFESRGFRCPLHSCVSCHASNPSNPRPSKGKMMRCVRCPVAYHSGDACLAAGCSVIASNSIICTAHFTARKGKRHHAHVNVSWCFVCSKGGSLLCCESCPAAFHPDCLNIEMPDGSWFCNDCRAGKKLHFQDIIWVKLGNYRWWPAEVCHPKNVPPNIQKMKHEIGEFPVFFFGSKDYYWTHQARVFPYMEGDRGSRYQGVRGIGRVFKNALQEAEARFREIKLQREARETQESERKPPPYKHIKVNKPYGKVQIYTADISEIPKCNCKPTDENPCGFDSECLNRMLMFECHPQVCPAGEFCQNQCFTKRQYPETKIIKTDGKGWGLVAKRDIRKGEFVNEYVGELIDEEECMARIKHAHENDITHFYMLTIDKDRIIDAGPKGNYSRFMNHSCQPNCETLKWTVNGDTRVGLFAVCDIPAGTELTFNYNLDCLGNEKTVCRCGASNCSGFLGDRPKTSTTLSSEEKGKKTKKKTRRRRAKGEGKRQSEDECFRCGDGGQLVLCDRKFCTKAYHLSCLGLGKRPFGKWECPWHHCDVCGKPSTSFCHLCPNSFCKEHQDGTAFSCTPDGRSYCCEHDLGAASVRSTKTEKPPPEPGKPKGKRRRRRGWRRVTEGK
Of the large screens only hits and unclear results are named; the others gave an inactive call. In the library only some 1.6% were active in any assay of this set; here they are far more common.

O=C(c1ccccc1F)N1CC(=O)N2[C@@H](CO)[C@H](c3ccc(C#Cc4ccccc4)cc3)[C@@H]2C1	none (no result: SUMO HTRF inh, NSD2 inh)
COc1cc(CCc2ccccc2)c(C(=O)O)c(O)c1C/C=C(/C)CCC=C(C)C	SIRT5 block 32 (no result: SUMO HTRF inh, NSD2 inh)
C[C@H](CO)N1C[C@H](C)[C@@H](CN(C)Cc2ccc(C(F)(F)F)cc2)Oc2ccc(N(C)C)cc2CC1=O	SIRT5 block 17 (no result: SUMO HTRF inh, NSD2 inh)
CC(C)CC#Cc1ccc([C@H]2[C@H](CO)N3CCCCN(C(=O)NC4CCCC4)C[C@@H]23)cc1	SIRT5 block 17 (no result: SUMO HTRF inh, NSD2 inh)
COc1ccc(C)cc1NC(=O)CCN1CC(C)OC(C)C1 (stereo unspecified)	SIRT5 block 23
C[C@@H]1CN([C@H](C)CO)C(=O)c2c(c3ccccc3n2C)-c2ccccc2CO[C@@H]1CN(C)Cc1ccc2c(c1)OCCN2C	SIRT5 block 16 (no result: SUMO HTRF inh, NSD2 inh)
CCN(CC)C(=O)COc1ccc(/C(C)=N/NC(=O)c2ccccc2O)cc1	CASP6 VEID inh 38
CCC(CC)COC(=O)C1=C(C)NC(=O)NC1c1ccc(OC)cc1 (stereo unspecified)	none
O=C(Nc1ccc(Cl)cc1)N1C[C@H]2[C@@H](c3ccccc31)[C@@H](CO)N2CC1CCCC1	none (no result: SUMO HTRF inh, NSD2 inh)
CC(C)NC(=O)N(C)C[C@H]1Oc2ccc(NC(=O)CCN3CCOCC3)cc2CC(=O)N([C@@H](C)CO)C[C@@H]1C	none (no result: SUMO HTRF inh, NSD2 inh)
Cn1cnc(S(=O)(=O)Nc2ccccc2N2CCOCC2)c1	SIRT5 block 15
Cc1cccc(NC(=O)CN2C(=O)S/C(=C\c3ccc(-c4cccc(C(=O)O)c4C)o3)C2=O)c1	none
OC[C@H]1[C@H](c2ccc(C#CC3(O)CCCC3)cc2)[C@H]2CN(Cc3cncnc3)CCCCN21	SIRT5 block 21 (no result: SUMO HTRF inh, NSD2 inh)
Cc1ccc(-c2nnn(CC(=O)N(Cc3ccccc3)C(C(=O)NC(C)(C)C)c3ccncc3)n2)o1 (stereo unspecified)	none
CCCN1CCC(NC(=O)Nc2ccc(Br)cc2)CC1	none
CCOc1ccc(C(=O)CSCCC(=O)O)cc1	SIRT5 block 112
CN1c2ccc(C3=CCCCC3)cc2[C@@H]2[C@@H](CCN2C(=O)C2CCCCC2)[C@@H]1CO	SIRT5 block 18 (no result: SUMO HTRF inh, CASP6 VEID inh, NSD2 inh)
CCOc1ccc(S(=O)(=O)Nc2ccc(C(=O)N/N=C/c3c(C)nn(-c4ccccc4)c3N3CCCC3)cc2)cc1	CASP6 VEID inh 62
C[C@H]1CN([C@@H](C)CO)S(=O)(=O)c2ccc(C#Cc3ccc(F)cc3)cc2O[C@@H]1CN(C)C(=O)NC1CCCCC1	SIRT5 block 18 (no result: SUMO HTRF inh, NSD2 inh)
NC(=O)N/N=C/c1ccc([N+](=O)[O-])o1	none (no result: SUMO HTRF inh, NSD2 inh)
COC/C=C/C1=CC2=CC(=O)C(C)(OC(=O)C3CCCC3)C(=O)C2=CO1 (stereo unspecified)	CASP6 VEID inh 36 (no result: SIRT5 block, NSD2 inh)
C[C@H]1CN([C@@H](C)CO)S(=O)(=O)c2ccc(C#Cc3cccc(F)c3)cc2O[C@H]1CN(C)C(=O)NC1CCCCC1	none (no result: SUMO HTRF inh, NSD2 inh)
O=C(NC1CCCC1)c1ccc2nc(-c3ccco3)c(-c3ccco3)nc2c1	SUMO HTRF inh 51 (no result: CASP6 VEID inh, SIRT5 block, NSD2 inh)
Cc1ccccc1NC(=O)c1ccc(N/N=C/c2ccccc2O)c([N+](=O)[O-])c1	SUMO HTRF inh 57 (no result: CASP6 VEID inh, SIRT5 block, NSD2 inh)
CC(=O)OCC(=O)[C@@]1(O)CC[C@H]2[C@@H]3C[C@H](C)C4=CC(=O)C=C[C@]4(C)[C@H]3[C@@H](O)C[C@@]21C	none (no result: NSD2 inh)
COc1ccc(-c2cnc3c(c2)C(=O)N([C@@H](C)CO)C[C@H](C)[C@@H](CN(C)Cc2cccnc2)O3)cc1	none (no result: SUMO HTRF inh, NSD2 inh)
Cc1ccc(S(=O)(=O)N(C)C[C@H]2OCc3ccccc3-c3c(n(C)c4ccccc34)C(=O)N([C@H](C)CO)C[C@@H]2C)cc1	none (no result: SUMO HTRF inh, NSD2 inh)
O=C(Nc1ccc(F)cc1)N[C@H]1C=C[C@H](CC(=O)N2CCCCC2)O[C@@H]1CO	none (no result: SUMO HTRF inh, NSD2 inh)
C[C@H](CO)N1C[C@H](C)[C@H](CN(C)C(=O)Cc2ccccn2)Oc2ncc(C#CC3CCCCC3)cc2C1=O	none (no result: SUMO HTRF inh, CASP6 VEID inh, NSD2 inh)
CC(C)(C)c1ccc(Cc2nnc(SCC(=O)Nc3ccccc3F)[nH]c2=O)cc1	none (no result: SUMO HTRF inh, CASP6 VEID inh, SIRT5 block)
CC(C)S(=O)(=O)C1=NSC2=NC(=O)/C(=C\c3ccc(-c4ccccc4)o3)C(=N)N21	none (no result: CASP6 VEID inh, SIRT5 block)
Cc1cc(C(=O)N/N=C/c2cc(Br)ccc2OC(=O)c2ccc(Br)cc2)n[nH]1	SUMO HTRF inh 67 (no result: CASP6 VEID inh, SIRT5 block, NSD2 inh)
COc1ccc(CN(C)C[C@@H]2OCCCC[C@H](C)Oc3ccc(NC(=O)Nc4ccc(OC)cc4)cc3C(=O)N([C@@H](C)CO)C[C@@H]2C)cc1	none (no result: SUMO HTRF inh, NSD2 inh)
CC(C)NC(=O)N1CC2(C1)[C@H](c1ccccc1)[C@@H](CO)N2C(=O)C1CCC1	none (no result: SUMO HTRF inh, NSD2 inh)
COCC#Cc1ccc2c(c1)O[C@@H](CN(C)C)[C@@H](C)CN([C@H](C)CO)S2(=O)=O	none (no result: SUMO HTRF inh, NSD2 inh)
O=CN/C=C/c1cc(O)ccc1O	CASP6 VEID inh 70 (no result: SIRT5 block, NSD2 inh)
COc1ccccc1N1CCN(C(=O)c2ccc3nc(-c4ccco4)c(-c4ccco4)nc3c2)CC1	SUMO HTRF inh 72 (no result: CASP6 VEID inh, SIRT5 block)
CN(C)CC#Cc1ccc([C@H]2[C@H]3CN(C(=O)C4CC4)CCCCN3[C@H]2CO)cc1	none (no result: SUMO HTRF inh, NSD2 inh)
CN1c2ccc(-c3ccccc3)cc2[C@H]2[C@H](CCN2C(=O)c2ccccc2)[C@@H]1CO	none (no result: SUMO HTRF inh, NSD2 inh)
CC(=O)N1CC2(C1)[C@H](c1ccc(-c3cccc(F)c3)cc1)[C@@H](CO)N2CC1CCCC1	none (no result: SUMO HTRF inh, NSD2 inh)
CC(C)(C)OC(=O)NOCC(=O)N(CC(=O)c1ccccc1)Cc1ccccc1	SIRT5 block 27 (no result: SUMO HTRF inh, NSD2 inh)
O=C(CN1CC(c2ccccc2)CC1=O)N/N=C/c1cc(Br)ccc1O (stereo unspecified)	SIRT5 block 20
O=C(CCN1CCCCC1)NCC[C@@H]1CC[C@H](NC(=O)C2CCCCC2)[C@@H](CO)O1	none (no result: SUMO HTRF inh, NSD2 inh)
C[C@H]1CN([C@@H](C)CO)C(=O)c2cc(-c3cccc(F)c3)cnc2O[C@@H]1CN(C)Cc1cccnc1	none (no result: SUMO HTRF inh, NSD2 inh)
COC(=O)C1=C(C)N(CC(C)C)C(=S)NC1c1cccc(OC)c1 (stereo unspecified)	SIRT5 block 29 (no result: SUMO HTRF inh)
Cc1cc(C)n(CCc2nc(-c3cccs3)cs2)n1	none (no result: CASP6 VEID inh, SIRT5 block)
C[C@H](CO)N1C[C@H](C)[C@@H](CN(C)S(C)(=O)=O)Oc2ccc(NS(=O)(=O)c3ccccc3)cc2CC1=O	none (no result: SUMO HTRF inh, NSD2 inh)
O=S1(=O)CC(N2CCCC2)CN1Cc1cn(Cc2ccccc2)nn1 (stereo unspecified)	SIRT5 block 28 (no result: SUMO HTRF inh, NSD2 inh)
CO[C@@H]1CN(C)C(=O)c2ccc(NC(=O)c3cnccn3)cc2OC[C@@H](C)NC[C@H]1C	SIRT5 block 15 (no result: SUMO HTRF inh, NSD2 inh)
COc1ccc(CN(C(=O)c2ccco2)c2ccc(C)c(C)c2)cc1	SIRT5 block 112
CCN(CC(=O)Nc1ccccc1C(F)(F)F)C(=O)c1ccc2c(=O)n3c(nc2c1)CCC3	SIRT5 block 22 (no result: SUMO HTRF inh, NSD2 inh)
O=Cc1ccc(O)cc1O	none (no result: SIRT5 block, NSD2 inh)
COc1ccc(NC(=O)C2(C)Cc3c(-c4ccc(C(N)=O)cc4)ccnc3O2)cc1OC (stereo unspecified)	SIRT5 block 18 (no result: SUMO HTRF inh)
C[C@@H]1CN([C@@H](C)CO)C(=O)c2cc(C#CCN(C)C)cnc2O[C@@H]1CN(C)S(C)(=O)=O	none (no result: SUMO HTRF inh, NSD2 inh)
CN(C)C(=O)c1ccc(-c2ccc([C@H]3[C@H](CO)N4CCCCN(CCC(F)(F)F)C[C@@H]34)cc2)cc1	SIRT5 block 33 (no result: SUMO HTRF inh, NSD2 inh)
COc1ccccc1C(=O)Nc1ccc2c(c1)OC[C@@H](C)N(C(C)=O)C[C@@H](C)[C@@H](OC)CN(C)C2=O	none (no result: SUMO HTRF inh, CASP6 VEID inh, NSD2 inh)
CCn1c(=O)cc(SCC(=O)N2CCCCC2)c2ccccc21	none (no result: CASP6 VEID inh, SIRT5 block)
C[C@@H]1CCCCO[C@H](CN(C)Cc2ccc(C(=O)O)cc2)[C@@H](C)CN([C@@H](C)CO)C(=O)c2cc(NC(=O)CCC(F)(F)F)ccc2O1	none (no result: SUMO HTRF inh, NSD2 inh)
